The full ranking holds about 2,900 compounds; the median of “NF-kB SEAP reporter activity, fold change vs agonist alone” is about 0.99, and the highest 2% start at about 2.6. What follows is part of a selection rich in the highest values, with near analogues and random picks from the rest.
Tests used:
RAW-Dual [1] = assay: NF-kB SEAP reporter activity, fold change vs agonist alone; higher = enhanced NF-kB activity
Summary of the method: (§1)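 Library stock was pin-tooled at 50 nL into 384-well plates of RAW-Dual macrophages (50,000 cells/well, DMEM), followed 1 h later by a PRR agonist, and the cells were kept at 37 °C, 5% CO2. Supernatant collected after 20 hours was read for IRF by QuantiLuc luminescence and for NF-κB by QuantiBlue absorbance at 620 nm. Reporter activity is fold change over agonist-alone wells, and a well counted as cytotoxic when its IncuCyte confluency was below 70% of agonist controls in both mask sets.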

RAW-Dual [2] = assay: NF-kB SEAP reporter activity, fold change vs agonist alone; cytotoxicity flag (confluency mask): not cytotoxic; higher = enhanced NF-kB activity
Summary of the method: as §1

RAW-Dual [3] = assay: NF-kB SEAP reporter activity, fold change vs agonist alone; cytotoxicity flag (confluency mask): cytotoxic (confluency <70% of control); higher = enhanced NF-kB activity
Summary of the method: as §1

[4] = library stock concentration (final ~1000-fold dilution): 10 mM, cytotoxicity flag (confluency mask): not cytotoxic, agonist: Imiquimod (TLR7) […]
[5] = library stock concentration (final ~1000-fold dilution): 10 mM, cytotoxicity flag (confluency mask): not cytotoxic, agonist: MPLA (TLR4) […]
[6] = agonist: ODN 1826 (TLR9) 0.5 ug/mL
[7] = agonist: Pam2CSK4 (TLR2/6) 0.1 ug/mL
[8] = agonist: Pam3CSK4 (TLR2/1) 0.1 ug/mL
[9] = library stock concentration (final ~1000-fold dilution): 10 mM, cytotoxicity flag (confluency mask): cytotoxic (confluency <70% of control), agonist: MPLA (TLR4) […]
[10] = library stock concentration (final ~1000-fold dilution): 10 mM, cytotoxicity flag (confluency mask): cytotoxic (confluency <70% of control), agonist: Imiquimod (TLR7) […]

CCCCCCCCCC(=O)NC(Cc1c[nH]c2ccccc12)C(=O)NC(CC(N)=O)C(=O)NC(CC(=O)O)C(=O)NC1C(=O)NCC(=O)NC(CCCN)C(=O)NC(CC(=O)O)C(=O)NC(C)C(=O)NC(CC(=O)O)C(=O)NCC(=O)NC(CO)C(=O)NC(C(C)CC(=O)O)C(=O)NC(CC(=O)c2ccccc2N)C(=O)OC1C (configuration not stated)
NF-kB SEAP reporter activity (RAW-Dual [1]; [4]): 0.826 | NF-kB SEAP reporter activity (RAW-Dual [1]; [5]): 0.855

CC(=O)OC(CC=C(C)C)C1=CC(=O)c2c(O)ccc(O)c2C1=O (configuration not stated) (library stock concentration (final ~1000-fold dilution): 2 mM)
NF-kB SEAP reporter activity (RAW-Dual [2]; agonist: LPS (TLR4) 0.1 ug/mL): 0.479 | NF-kB SEAP reporter activity (RAW-Dual [2]; [6]): 0.647 | NF-kB SEAP reporter activity (RAW-Dual [2]; [7]): 0.257 | NF-kB SEAP reporter activity (RAW-Dual [2]; [8]): 0.408

CC(=O)OC(CC=C(C)C)C1=CC(=O)c2c(O)ccc(O)c2C1=O (configuration not stated)
NF-kB SEAP reporter activity (RAW-Dual [1]; library stock concentration (final ~1000-fold dilution): 2 mM, cytotoxicity flag (confluency mask): not cytotoxic, agonist: Imiquimod (TLR7) […]): 0.978 | NF-kB SEAP reporter activity (RAW-Dual [1]; library stock concentration (final ~1000-fold dilution): 2 mM, cytotoxicity flag (confluency mask): not cytotoxic, agonist: MPLA (TLR4) […]): 0.978

O=c1cc(-c2ccccc2)oc2c1ccc1ccccc12 (library stock concentration (final ~1000-fold dilution): 10 mM)
NF-kB SEAP reporter activity (RAW-Dual [2]; agonist: LPS (TLR4) 0.1 ug/mL): 0.691 | NF-kB SEAP reporter activity (RAW-Dual [2]; [6]): 0.933 | NF-kB SEAP reporter activity (RAW-Dual [2]; [7]): 0.846 | NF-kB SEAP reporter activity (RAW-Dual [2]; [8]): 0.982

O=c1cc(-c2ccccc2)oc2c1ccc1ccccc12
NF-kB SEAP reporter activity (RAW-Dual [1]; [5]): 1.2

C#CCNC1CCc2ccccc21 (configuration not stated) (library stock concentration (final ~1000-fold dilution): 10 mM)
NF-kB SEAP reporter activity (RAW-Dual [2]; agonist: LPS (TLR4) 0.1 ug/mL): 1.06 | NF-kB SEAP reporter activity (RAW-Dual [2]; [6]): 0.931 | NF-kB SEAP reporter activity (RAW-Dual [2]; [7]): 1.04 | NF-kB SEAP reporter activity (RAW-Dual [2]; [8]): 1.08

C#CCNC1CCc2ccccc21 (configuration not stated)
NF-kB SEAP reporter activity (RAW-Dual [1]; [4]): 0.916 | NF-kB SEAP reporter activity (RAW-Dual [1]; [5]): 1.14

O=C1Nc2ccc(Cl)cc2C(C#CC2CC2)(C(F)(F)F)O1 (configuration not stated)
NF-kB SEAP reporter activity (RAW-Dual [1]; [9]): 0.748

O=C1Nc2ccc(Cl)cc2C(C#CC2CC2)(C(F)(F)F)O1 (configuration not stated) (library stock concentration (final ~1000-fold dilution): 10 mM)
NF-kB SEAP reporter activity (RAW-Dual [3]; agonist: LPS (TLR4) 0.1 ug/mL): 0.632 | NF-kB SEAP reporter activity (RAW-Dual [3]; [6]): 0.547 | NF-kB SEAP reporter activity (RAW-Dual [3]; [7]): 0.614 | NF-kB SEAP reporter activity (RAW-Dual [3]; [8]): 0.542

CCCC(NC1CCc2cc(F)cc(F)c2C1)C(=O)Nc1cn(C(C)(C)CNCC(C)(C)C)cn1 (configuration not stated)
NF-kB SEAP reporter activity (RAW-Dual [1]; [4]): 0.373 | NF-kB SEAP reporter activity (RAW-Dual [1]; [5]): 0.669

CCCC(NC1CCc2cc(F)cc(F)c2C1)C(=O)Nc1cn(C(C)(C)CNCC(C)(C)C)cn1 (configuration not stated) (library stock concentration (final ~1000-fold dilution): 10 mM)
NF-kB SEAP reporter activity (RAW-Dual [2]; agonist: LPS (TLR4) 0.1 ug/mL): 0.636 | NF-kB SEAP reporter activity (RAW-Dual [2]; [6]): 0.316 | NF-kB SEAP reporter activity (RAW-Dual [2]; [7]): 0.723 | NF-kB SEAP reporter activity (RAW-Dual [2]; [8]): 0.298

CC(=O)NC(CC(C)C)C(=O)NC(CC(C)C)C(=O)NC(C=O)CCCNC(=N)N (configuration not stated)
NF-kB SEAP reporter activity (RAW-Dual [1]; [4]): 0.983 | NF-kB SEAP reporter activity (RAW-Dual [1]; [5]): 1.09

CC(=O)NC(CC(C)C)C(=O)NC(CC(C)C)C(=O)NC(C=O)CCCNC(=N)N (configuration not stated) (library stock concentration (final ~1000-fold dilution): 10 mM)
NF-kB SEAP reporter activity (RAW-Dual [2]; agonist: LPS (TLR4) 0.1 ug/mL): 1.01 | NF-kB SEAP reporter activity (RAW-Dual [2]; [6]): 1.02 | NF-kB SEAP reporter activity (RAW-Dual [2]; [7]): 1.08 | NF-kB SEAP reporter activity (RAW-Dual [2]; [8]): 1.15

CN1C2=C3N=c4ccccc4=C3CCN2C(=O)c2ccccc21
NF-kB SEAP reporter activity (RAW-Dual [1]; [4]): 1.62 | NF-kB SEAP reporter activity (RAW-Dual [1]; [5]): 1.83

CN1C2=C3N=c4ccccc4=C3CCN2C(=O)c2ccccc21 (library stock concentration (final ~1000-fold dilution): 10 mM)
NF-kB SEAP reporter activity (RAW-Dual [2]; agonist: LPS (TLR4) 0.1 ug/mL): 1.05 | NF-kB SEAP reporter activity (RAW-Dual [2]; [6]): 0.339 | NF-kB SEAP reporter activity (RAW-Dual [2]; [7]): 0.824 | NF-kB SEAP reporter activity (RAW-Dual [2]; [8]): 1.1

Cc1cc2c(C(N)=O)cccc2n1-c1nc2c(c(NCc3ccccc3)n1)COCC2
NF-kB SEAP reporter activity (RAW-Dual [1]; [10]): 0.297 | NF-kB SEAP reporter activity (RAW-Dual [1]; [9]): 0.302

Cc1cc2c(C(N)=O)cccc2n1-c1nc2c(c(NCc3ccccc3)n1)COCC2 (library stock concentration (final ~1000-fold dilution): 10 mM)
NF-kB SEAP reporter activity (RAW-Dual [3]; agonist: LPS (TLR4) 0.1 ug/mL): 0.298 | NF-kB SEAP reporter activity (RAW-Dual [3]; [6]): 0.325 | NF-kB SEAP reporter activity (RAW-Dual [3]; [7]): 0.0795 | NF-kB SEAP reporter activity (RAW-Dual [3]; [8]): 0.159

CC(C)=CCC[C@](C)(O)[C@H]1CC[C@]2(C)[C@@H]3CCC4C(C)(C)[C@@H](O)CC[C@]4(C)[C@H]3C[C@@H](O)[C@@]12C (some centres not stated) (library stock concentration (final ~1000-fold dilution): 10 mM)
NF-kB SEAP reporter activity (RAW-Dual [2]; agonist: LPS (TLR4) 0.1 ug/mL): 1.41 | NF-kB SEAP reporter activity (RAW-Dual [2]; [6]): 0.693 | NF-kB SEAP reporter activity (RAW-Dual [2]; [7]): 0.848 | NF-kB SEAP reporter activity (RAW-Dual [2]; [8]): 0.882

CC(C)=CCC[C@](C)(O)[C@H]1CC[C@]2(C)[C@@H]3CCC4C(C)(C)[C@@H](O)CC[C@]4(C)[C@H]3C[C@@H](O)[C@@]12C (some centres not stated)
NF-kB SEAP reporter activity (RAW-Dual [1]; [4]): 0.934 | NF-kB SEAP reporter activity (RAW-Dual [1]; [5]): 1.14

O=c1cc(-c2ccc(O)cc2)oc2c(C3OCC(O)C(O)C3O)c(O)c(C3OC(CO)C(O)C(O)C3O)c(O)c12 (configuration not stated) (library stock concentration (final ~1000-fold dilution): 10 mM)
NF-kB SEAP reporter activity (RAW-Dual [2]; agonist: LPS (TLR4) 0.1 ug/mL): 1.45 | NF-kB SEAP reporter activity (RAW-Dual [2]; [6]): 1.03 | NF-kB SEAP reporter activity (RAW-Dual [2]; [7]): 1.08 | NF-kB SEAP reporter activity (RAW-Dual [2]; [8]): 1.08

O=c1cc(-c2ccc(O)cc2)oc2c(C3OCC(O)C(O)C3O)c(O)c(C3OC(CO)C(O)C(O)C3O)c(O)c12 (configuration not stated)
NF-kB SEAP reporter activity (RAW-Dual [1]; [4]): 1.02 | NF-kB SEAP reporter activity (RAW-Dual [1]; [5]): 1.05

CCn1cc(-c2cccc(C(F)(F)F)c2)c2sc(C(=N)NC3CCS(=O)(=O)CC3)cc2c1=O
NF-kB SEAP reporter activity (RAW-Dual [1]; [10]): 1.33 | NF-kB SEAP reporter activity (RAW-Dual [1]; [9]): 2.16

CCn1cc(-c2cccc(C(F)(F)F)c2)c2sc(C(=N)NC3CCS(=O)(=O)CC3)cc2c1=O (library stock concentration (final ~1000-fold dilution): 10 mM)
NF-kB SEAP reporter activity (RAW-Dual [3]; agonist: LPS (TLR4) 0.1 ug/mL): 3.13 | NF-kB SEAP reporter activity (RAW-Dual [3]; [6]): 0.721 | NF-kB SEAP reporter activity (RAW-Dual [3]; [7]): 1.15 | NF-kB SEAP reporter activity (RAW-Dual [3]; [8]): 1.12

CCCNC(=O)C1OC1C(=O)NC(C(=O)N1CCCC1C(=O)OC)C(C)CC (configuration not stated)
NF-kB SEAP reporter activity (RAW-Dual [1]; [4]): 0.821 | NF-kB SEAP reporter activity (RAW-Dual [1]; [5]): 1.04

CCCNC(=O)C1OC1C(=O)NC(C(=O)N1CCCC1C(=O)OC)C(C)CC (configuration not stated) (library stock concentration (final ~1000-fold dilution): 10 mM)
NF-kB SEAP reporter activity (RAW-Dual [2]; agonist: LPS (TLR4) 0.1 ug/mL): 1.06 | NF-kB SEAP reporter activity (RAW-Dual [2]; [6]): 0.881 | NF-kB SEAP reporter activity (RAW-Dual [2]; [7]): 0.854 | NF-kB SEAP reporter activity (RAW-Dual [2]; [8]): 0.799
